Bioassay records deposited in PubChem BioAssay by Sanford-Burnham Center for Chemical Genomics.
GC-B act = human GC-B receptor activators, primary screen, HEK293 GC-B cells, cGMP TR-FRET, EC30 CNP; activation, % at 10 µM; 0.11% of 370,000 active; AID 1920062, 2024; 0% at EC30 CNP, 100% saturating CNP;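 active = activation at 10 µM reaching about 35% in either raw or pattern-adjusted values, limit read from the data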
Target sequence (P20594 whole entry, looked up): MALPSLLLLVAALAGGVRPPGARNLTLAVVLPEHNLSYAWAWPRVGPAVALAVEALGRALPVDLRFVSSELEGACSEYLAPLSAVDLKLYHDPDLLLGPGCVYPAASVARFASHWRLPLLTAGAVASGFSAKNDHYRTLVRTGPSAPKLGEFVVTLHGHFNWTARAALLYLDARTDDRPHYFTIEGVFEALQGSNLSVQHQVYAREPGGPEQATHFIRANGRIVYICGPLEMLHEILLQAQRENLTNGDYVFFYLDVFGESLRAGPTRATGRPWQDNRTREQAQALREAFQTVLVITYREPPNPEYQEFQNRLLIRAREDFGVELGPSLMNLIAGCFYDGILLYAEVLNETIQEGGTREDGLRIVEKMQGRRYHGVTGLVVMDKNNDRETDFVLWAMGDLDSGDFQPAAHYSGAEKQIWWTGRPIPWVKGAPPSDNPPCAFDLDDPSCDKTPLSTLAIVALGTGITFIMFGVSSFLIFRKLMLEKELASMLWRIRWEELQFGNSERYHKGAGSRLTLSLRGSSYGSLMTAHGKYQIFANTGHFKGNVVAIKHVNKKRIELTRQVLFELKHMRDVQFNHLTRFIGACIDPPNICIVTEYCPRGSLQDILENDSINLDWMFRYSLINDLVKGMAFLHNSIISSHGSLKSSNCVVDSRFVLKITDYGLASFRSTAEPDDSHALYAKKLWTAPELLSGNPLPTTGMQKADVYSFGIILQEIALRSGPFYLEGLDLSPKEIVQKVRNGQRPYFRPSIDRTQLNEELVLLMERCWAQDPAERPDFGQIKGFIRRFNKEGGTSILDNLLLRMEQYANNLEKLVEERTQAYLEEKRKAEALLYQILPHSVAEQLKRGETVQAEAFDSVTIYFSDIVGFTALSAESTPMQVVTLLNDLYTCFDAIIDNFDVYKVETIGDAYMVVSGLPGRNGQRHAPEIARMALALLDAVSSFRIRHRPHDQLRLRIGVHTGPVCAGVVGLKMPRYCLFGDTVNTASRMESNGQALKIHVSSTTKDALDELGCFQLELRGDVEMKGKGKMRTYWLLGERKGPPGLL
aDG glyco up = activators of alpha-DG glycosylation, primary screen, uHTS, Pro5-aDG cells, AlphaScreen; alpha-DG glycosylation AlphaScreen (IIH6); 0% Pro5, 100% B10-LARGE cell signal; activation, % at 10 µM; 0.22% of 360,000 active;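 active = activation of at least 8% versus controls, or a plate z-score of at least 8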;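 note: Pro5 are CHO cells carrying HIG-tagged alpha-DG that lacks glycosylation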
GC-A act = GC-A stimulated cGMP production enhancers – HEK293 GC-A cells, cGMP TR-FRET, EC30 ANP, primary screen. Atrial natriuretic peptide receptor 1 (Homo sapiens), P16066. 0% at EC30 ANP, 100% saturating ANP. activation, % at 10 µM. 0.14% of 370,000 active. AID 1671463, 2021; in the data active = activation above about 40%
FAS TE block = FAS thioesterase domain inhibitors, primary screen, biochemical, fluorescence intensity, uHTS | recombinant FAS-TE, OMFH fluorogenic substrate, fluorescence endpoint | AID 602261, 2012 | inhibition, % at 15 µM | 0.67% of 360,000 active | Fatty acid synthase (Homo sapiens), P49327;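 active = compounds whose normalised, plate-corrected inhibition of enzyme fluorescence in the single-dose primary screen is 50% or more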;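 note: 0% = DMSO with enzyme and 100% = substrate without enzyme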
FAS-TE inh conf = FAS thioesterase domain inhibitors, confirmation, biochemical, fluorescence intensity, single concentration; shares compounds with FAS TE block; recombinant FAS-TE, OMFH fluorogenic substrate; inhibition, % at 15 µM; 45% of 2,300 active;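 active = compounds inhibiting the enzyme by at least 50% at 15 µM in any one of the replicates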;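 note: 0% = enzyme with DMSO only and 100% = wells lacking enzyme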
* = called active by the depositor; / = no result shown. Hits are enriched below; roughly 1.1% of the tested compounds scored in any of these assays.

SMILES | GC-B act | aDG glyco up | GC-A act | FAS TE block | FAS-TE inh conf
COc1ccc(S[C@]2(C(=O)N3CCN(C(C)=O)CC3)CC(=O)N(C(=O)C3CC3)[C@@H]2c2ccc(OC)cc2)cc1 | -5.5 | / | 1.1 | / | /
C[C@@H]1CN([C@@H](C)CO)C(=O)c2cccc(NC(=O)Nc3cccc4ccccc34)c2O[C@H]1CN(C)S(=O)(=O)c1ccc2c(c1)OCCO2 | 4.6 | / | -5.0 | / | /
CCC(CO)Nc1cccc2c1S(=O)(=O)N(Cc1cn(Cc3ccc(C(F)(F)F)cc3)nn1)Cc1ccccc1O2 (stereo not drawn) | 1.1 | / | 0.8 | / | /
CCCOc1ccc(NC(=O)Cc2ccc(S(=O)(=O)N3CCOCC3)s2)cc1OCCC | 0.3 | -0.3 | -1.1 | 18.5 | /
C=CCN1C(C(=O)OC)CN(Cc2cn(Cc3ccc(C)cc3)nn2)CCS1(=O)=O (stereo not drawn) | 4.6 | / | -1.7 | / | /
C[C@]1(C(=O)NCc2cc(F)cc(C(F)(F)F)c2)C=C[C@@H](Cc2ccccc2)N1C(=O)c1ccccc1 | -3.2 | -0.1 | -4.1 | 68.2* | 22.7
O=[N+]([O-])c1cccc(S(=O)(=O)Nc2nc3ccccc3nc2Nc2cccc(S(=O)(=O)N3CCCCC3)c2)c1 | 10.7 | -0.4 | -3.7 | 82.5* | 16.8
C=CCN(CC#Cc1ccccc1)Cc1ccc(OC)cc1OC | -12.2 | / | -0.5 | / | /
CCOC(=O)N1CCN(C(=O)C[C@H]2C[C@@]3(C(=O)OC)C(=C[C@H](C(C)(C)C)O[C@@H]3C)N(Cc3cccc4ccccc34)C2=O)CC1 | -0.4 | / | -3.7 | / | /
Cc1cccc([C@@H]2[C@@H]3C(=O)N(Cc4ccccc4)C(=O)[C@@H]3[C@]3(Cc4ccccc4)C(=O)N(c4cccc(F)c4)C(=O)N23)c1 | -18.5 | 0.1 | -11.6 | 91.7* | 17.2
O=C(C[C@H]1C[C@H](C(=O)N2CCOCC2)[C@@]2(CCC3CCCC3)c3[nH]c4cc(-c5ccco5)ccc4c3CCN2C1=O)NCCN1CCOCC1 | -2.9 | 0.1 | 0.6 | 68.8* | 79.6*
COC(=O)C1=C(C)N(Cc2ccc(F)cc2)C(=S)NC1c1ccccc1 (stereo not drawn) | -6.3 | / | -0.4 | / | /
O=C(c1ccc2c(c1)OCO2)N1CCC2(CC1)Oc1ccc(F)cc1C(=O)C21CC(c2ccccc2)=NO1 (stereo not drawn) | -0.5 | -0.3 | -5.6 | 67.4* | 19.4
O=C1OCCN1C(=O)[C@H]1[C@H](c2ccc(Cl)cc2)C(c2ccc(F)cc2)=NN1c1ccc(Br)cc1 | 2.7 | 0.5 | -4.1 | 87.7* | 33.9
COc1ccc(NS(=O)(=O)c2cc(NC(=O)c3cnc(C)cn3)ccc2N2CCCCC2)cc1 | 5.8 | 0.5 | -1.7 | 55.1* | 28.3
CCOC(=O)c1c(NC(=O)CSc2nnc(-c3ccccc3C)n2C)sc(C(C)=O)c1C | -11.0 | -0.2 | -24.5 | 58.8* | 67.6*
Cn1c(=O)n(C)c2cc([N+](=O)[O-])c(N3CCN(S(=O)(=O)c4ccc(C(C)(C)C)cc4)CC3)cc21 | 4.5 | 3.1 | 1.9 | 72.9* | 20.3
CCOC(=O)C1=C(C)Nc2ncnn2C1/C=C/c1ccccc1 (stereo not drawn) | -8.2 | -0.2 | 36.5 | -3.1 | /
Cc1ccc(S(=O)(=O)NCC2COc3ccccc3O2)cc1 (stereo not drawn) | 2.8 | -0.2 | 3.8 | 2.7 | /
C=CCn1cc(C(=O)NCc2ccco2)c(=O)c2cc(S(=O)(=O)N3CCCCCC3)ccc21 | 0.4 | -0.5 | 3.6 | 61.1* | 69.8*
O=C(Cn1c(=O)c2sccc2n(Cc2ccc([N+](=O)[O-])cc2)c1=O)NCCc1ccccc1 | -6.3 | 0.1 | 4.2 | 74.9* | 75.8*
O=c1oc2ccccc2c2oc3cc(O)c(O)cc3c12 | -2.0 | 0.1 | 13.6 | 12.2 | /
Cc1ccccc1Cn1c(C)nc2ccc([N+](=O)[O-])cc2c1=O | -3.2 | -0.1 | 0.4 | 60.8* | 50.8*
COc1ccc(C)cc1N(C(=O)c1ccccc1)c1nc2ccccc2s1 | -3.1 | 0.1 | -1.3 | 18.9 | /
O=C(CSc1nc2ccccc2c(=O)n1-c1ccc(F)cc1)Nc1ccc2c(c1)CCC2 | -6.2 | -0.1 | -0.7 | 48.1 | /
SMILES | GC-B act | aDG glyco up | GC-A act | FAS TE block | FAS-TE inh conf
Clc1ccc(CSc2nnc(-c3cccs3)o2)cc1Cl | -1.5 | / | -5.5 | / | /
COc1cc(OC)cc(C(=O)NCCN2C(=O)S/C(=C\c3cccs3)C2=O)c1 | -4.8 | 3.2 | -11.9 | 13.2 | /
O=C(Nc1ccccc1)c1nc[nH]c1C(=O)NCCN(CCNC(=O)c1[nH]cnc1C(=O)Nc1ccccc1)CCNC(=O)c1[nH]cnc1C(=O)Nc1ccccc1 | 3.2 | -0.1 | 2.3 | 27.5 | /
CC(C)COc1ccc(C(=O)N/C(=C/c2cccc([N+](=O)[O-])c2)C(=O)O)cc1 | 2.4 | 0.0 | 6.5 | 56.8* | 59.5*
C/C(=C/CCC(C)[C@H]1CC[C@@]2(C)C3=C(CC[C@]12C)[C@@]1(C)CCC(=O)C(C)(C)[C@@H]1CC3)C(=O)O (stereo partly drawn) | 1.9 | -0.2 | -1.5 | 74.0* | 2.8
Cc1cc(NC(=O)C2CCCN(S(=O)(=O)c3c(C)noc3C)C2)no1 (stereo not drawn) | 4.0 | -0.3 | -2.7 | -6.5 | /
O=S(=O)(Nc1cccc(-c2ccc(N3CCCCCC3)nn2)c1)c1ccc(C(F)(F)F)cc1 | -1.6 | 0.2 | -2.0 | 39.4 | /
Clc1ccc(CN2CCN(N=Cc3c4ccccc4cc4ccccc34)CC2)cc1 | -8.8 | / | 2.5 | / | /
CCCC(=O)NC1=C(Cl)C(=O)c2ccccc2C1=O | -10.8 | -0.4 | 5.7 | 52.9* | 55.5*
Cc1ccc(CNC(=O)c2ccc(N3CCC4(CC3)CC(c3ccccc3)=NO4)c(NC(=O)c3ccco3)c2)cc1 | 9.9 | 0.2 | 2.1 | 63.8* | 13.4
CCn1cc(C(=O)NCc2ccco2)c(=O)c2cc(S(=O)(=O)N3CCCCCC3)ccc21 | -4.1 | -0.2 | 3.0 | 77.6* | 58.4*
COC(=O)c1cc(-c2cc3ccccc3s2)c(=O)n2c1CCC2 | -2.3 | / | 6.4 | / | /
Cc1cccn2c(=O)c(/C=C(\C#N)S(=O)(=O)c3ccccc3)c(N3CCN(c4ccccc4)CC3)nc12 | -3.2 | -0.3 | -2.4 | 66.1* | 0.2
COc1ccc(-c2nn(-c3ccccc3)cc2C(=O)N2CCN(S(=O)(=O)c3ccccc3[N+](=O)[O-])CC2)cc1 | 1.2 | -0.3 | -2.7 | 78.5* | 25.5
O=C(NCc1ccc(C(F)(F)F)cc1)C1CC(c2c(Cl)cccc2Cl)=NO1 (stereo not drawn) | -0.4 | 0.3 | -2.3 | 54.9* | 55.4*
O=S(=O)(c1ccc(-c2csc(Nc3ccc(F)cc3)n2)cc1)N1CCCC1 | 5.1 | -0.2 | 2.9 | 65.2* | 45.7*
